Common to all, as to test: yeast three-hybrid, YBZ-1, SC-Leu-His + 0.5 mM 3-AT, 4 days
Holding throughout (settings): tags: N-Gal4 AD-HA kept; label: inside an RPR1-promoter hybrid RNA with tandem MS2 sites; ssRNA

One experiment deals with PUM1 PUF domain R5-GIR (Homo sapiens, UniProt Q14671 828-1176, C1007G;R1008I;Q1011R). The method in brief: (§1)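 Each repeat of the Pumilio-1 PUF domain was randomized at its three base-contacting residues, and these libraries were co-expressed from a centromeric plasmid with matching RNA elements in strain YBZ-1. After four days on SC-Leu (input) or SC-Leu-His + 0.5 mM 3-AT (selection), the repeat regions were PCR-amplified and Illumina-sequenced. The interaction score compares variant frequency between input and selection as a log change, computed in log2 with a pseudocount of 1 for absent variants.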

The next experiment addresses T1, PUM1 PUF domain R6-AWE (Homo sapiens, UniProt Q14671 828-1176, N1043A;Y1044W;Q1047E).
T1 sequence: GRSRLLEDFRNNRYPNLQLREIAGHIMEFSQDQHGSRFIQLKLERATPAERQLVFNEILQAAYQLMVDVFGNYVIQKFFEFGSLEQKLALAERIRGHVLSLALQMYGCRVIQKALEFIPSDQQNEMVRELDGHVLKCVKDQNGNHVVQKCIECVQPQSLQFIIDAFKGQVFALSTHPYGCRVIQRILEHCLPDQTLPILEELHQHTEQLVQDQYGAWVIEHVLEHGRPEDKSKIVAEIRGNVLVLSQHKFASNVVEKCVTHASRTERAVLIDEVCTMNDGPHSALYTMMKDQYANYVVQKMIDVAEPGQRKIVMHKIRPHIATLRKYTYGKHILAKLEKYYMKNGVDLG
The method in brief: as §1

A further experiment deals with T2, PUM1 PUF domain R6-TFK (Homo sapiens, UniProt Q14671 828-1176, N1043T;Y1044F;Q1047K).
T2 sequence: T1 sequence with A216T, W217F, E220K
The method in brief: as §1

For another experiment, the target named is PUM1 PUF domain R3-EWL (Homo sapiens, UniProt Q14671 828-1176, C935E;R936W;Q939L). The method, boiled down: as §1
Another experiment concerns the target T3, PUM1 PUF domain R6-HFF (Homo sapiens, UniProt Q14671 828-1176, N1043H;Y1044F;Q1047F).
T3 sequence: T1 sequence with A216H, W217F, E220F
The method in brief:
as §1

The target in a further experiment is PUM1 PUF domain R4-VLY (Homo sapiens, UniProt Q14671 828-1176, N971V;H972L;Q975Y). The method, boiled down:
as §1

Another experiment concerns the target PUM1 PUF domain R2-IWE (Homo sapiens, UniProt Q14671 828-1176, N899I;Y900W;Q903E). The method, boiled down: as §1
The next experiment deals with PUM1 PUF domain R8-YYF (Homo sapiens, UniProt Q14671 828-1176, N1122Y;Q1126F). The method in brief: as §1
The next experiment addresses PUM1 PUF domain R1-HFK (Homo sapiens, UniProt Q14671 828-1176, S863H;R864F;Q867K). The method in brief:
as §1

The next experiment addresses PUM1 PUF domain R1-NLV (Homo sapiens, UniProt Q14671 828-1176, S863N;R864L;Q867V). The method, boiled down:
as §1

Binding signal data for ten sequences are collected here from article PMC8384837, “Expanding the binding specificity for RNA recognition by a PUF domain”.

Where a chain is given by its changes, count along the chain named.

Consider “GGCUAGAACUAGUGGAUCCCCCGGCGCCCGGCGGCUCGAGCCCGGGUAAGUGUCAAUAGUCUGCAUGCCGCCGGGCGCCAUGCCUGCAGGUCGACUCUAGAAAACAUG”, for which the binding signal with PUM1 PUF domain R5-GIR is 4.37 log2 enrichment (interaction score).
Regarding “GGCUAGAACUAGUGGAUCCCCCGGCGCCCGGCGGCUCGAGCCCGGGUAAGUGGAAAUAGUCUGCAUGCCGCCGGGCGCCAUGCCUGCAGGUCGACUCUAGAAAACAUG”, the binding signal with PUM1 PUF domain R6-AWE is 4.11 log2 enrichment (interaction score).
For “GGCUAGAACUAGUGGAUCCCCCGGCGCCCGGCGGCUCGAGCCCGGGUAAGUGUUAAUAGUCUGCAUGCCGCCGGGCGCCAUGCCUGCAGGUCGACUCUAGAAAACAUG”, in the experiment with PUM1 PUF domain R5-GIR, the binding signal is 1.6 log2 enrichment (interaction score).
Consider “GGCUAGAACUAGUGGAUCCCCCGGCGCCCGGCGGCUCGAGCCCGGGUAAGUGAAAAUAGUCUGCAUGCCGCCGGGCGCCAUGCCUGCAGGUCGACUCUAGAAAACAUG”, for which the binding signal is 7.15 log2 enrichment (interaction score) with PUM1 PUF domain R6-AWE and 2.81 log2 enrichment (interaction score) with PUM1 PUF domain R6-TFK.
“GGCUAGAACUAGUGGAUCCCCCGGCGCCCGGCGGCUCGAGCCCGGGUAAGUGUAAAUAGUCUGCAUGCCGCCGGGCGCCAUGCCUGCAGGUCGACUCUAGAAAACAUG”: the binding signal was 5.03 log2 enrichment (interaction score) with PUM1 PUF domain R3-EWL; 2.43 log2 enrichment (interaction score) with PUM1 PUF domain R5-GIR; 7.02 log2 enrichment (interaction score) with PUM1 PUF domain R6-TFK; 4.43 log2 enrichment (interaction score) with PUM1 PUF domain R6-HFF; 4.53 log2 enrichment (interaction score) with PUM1 PUF domain R4-VLY.
As to “GGCUAGAACUAGUGGAUCCCCCGGCGCCCGGCGGCUCGAGCCCGGGUAAGUGUAAAAAGUCUGCAUGCCGCCGGGCGCCAUGCCUGCAGGUCGACUCUAGAAAACAUG”, the binding signal with PUM1 PUF domain R2-IWE was 4.65 log2 enrichment (interaction score).
Turning to “GGCUAGAACUAGUGGAUCCCCCGGCGCCCGGCGGCUCGAGCCCGGGUAAGCGUAAAUAGUCUGCAUGCCGCCGGGCGCCAUGCCUGCAGGUCGACUCUAGAAAACAUG”, the binding signal in the experiment with PUM1 PUF domain R8-YYF was 5.85 log2 enrichment (interaction score).
Consider “GGCUAGAACUAGUGGAUCCCCCGGCGCCCGGCGGCUCGAGCCCGGGUAAGUGUAAAUCGUCUGCAUGCCGCCGGGCGCCAUGCCUGCAGGUCGACUCUAGAAAACAUG”, for which, in the experiment with PUM1 PUF domain R1-HFK, the binding signal was 2.71 log2 enrichment (interaction score).
Consider “GGCUAGAACUAGUGGAUCCCCCGGCGCCCGGCGGCUCGAGCCCGGGUAAGUGUAAAUUGUCUGCAUGCCGCCGGGCGCCAUGCCUGCAGGUCGACUCUAGAAAACAUG”, for which the binding signal in the experiment with PUM1 PUF domain R1-NLV is 2.72 log2 enrichment (interaction score).
With “GGCUAGAACUAGUGGAUCCCCCGGCGCCCGGCGGCUCGAGCCCGGGUAAGUGUAAUUAGUCUGCAUGCCGCCGGGCGCCAUGCCUGCAGGUCGACUCUAGAAAACAUG”, the binding signal in the experiment with PUM1 PUF domain R3-EWL was 4.51 log2 enrichment (interaction score).
